# The whole screen tested about 2,200 compounds, of which about 530 (24%) were called active.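 The calls were made as follows: active = inhibition above a set limit at one or more concentrations of the dose series; inactive = inhibition under that limit at every dose.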 Not all results are given here. Entries with a potency or affinity are not part of this list.
# Assay: S. Typhimurium nonspecific reporter signal inhibition – Salmonella Typhimurium, GFP fluorescence, counter-screen for PhoP regulon inhibitor project, dose response (AID 2401);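 also: S. typhimurium with Mg-insensitive nmpC-GFP reporter grown at 10 µM Mg2+; drop in reporter fluorescence reflects general culture growth inhibition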
# Conditions: 4 h; series mostly up to 150 µM
row,SMILES,outcome
1,Nc1nc2ccccc2n1/N=C/c1ccc(-c2ccccc2)o1,inactive
2,O=C(Nc1ccc2snnc2c1)Nc1cccc2ccccc12,inactive
3,CCOC(=O)C1=C(C)NC(SCc2cc(=O)[nH][nH]2)=C(C#N)C1c1cccs1 (configuration not stated),inactive
4,COc1ccc(C2CC(c3ccccc3)=NN2C(=O)COC(=O)c2cccnc2)cc1 (configuration not stated),inactive
5,O=C(CN1C(=O)COc2ccccc21)Nc1ccc(F)cc1,inactive
6,CCCCn1c(NCCO)nc2ccccc21,inactive
7,CCCCn1c(=N)n(CC(=O)C(C)(C)C)c2ccccc21,inactive
8,Brc1ccc2nc3c(n2c1)CCCC3,inactive
9,Cc1ccc(O)c(-c2cc(-c3ccccc3C)[nH]n2)c1,inactive
10,COC(=O)c1c(C)[nH]c(C(C)=O)c1C,inactive
11,CCN(CC(=O)Nc1ccc(N2CCOCC2)cc1)Cc1nc2ccccc2c(=O)[nH]1,inactive
12,O=C(Cn1nc(Cl)nc1Cl)c1ccc2c(c1)OCCO2,inactive
13,COc1ccc(Nc2ccc3c(c2)=NC2(CCCCC2)[N+]=3[O-])cc1,inactive
14,CCOC(=O)N1CCN(C(=O)C(NC(=O)c2ccc(CC)cc2)C(C)C)CC1 (configuration not stated),inactive
15,CC(C)CCNC(=O)C(c1ccco1)N(Cc1ccc(F)cc1)C(=O)c1snc(C(N)=O)c1N (configuration not stated),inactive
16,O=C1c2ccccc2-c2onc3ccc(NCc4ccco4)c1c23,inactive
17,CCOC(=O)c1c(C)[nH]c(C)c1C(=O)COC(=O)/C=C/c1cccc(F)c1,inactive
18,COC(=O)c1ccccc1NC(=O)CS(=O)(=O)Cc1nc(-c2ccc(C)cc2)oc1C,inactive
19,Cc1ccc(CNC(=O)c2cccc(S(C)(=O)=O)c2)cc1,inactive
20,CCOC(=O)CC(=O)CSc1nc2c(c(C)c1C#N)CCC2,inactive
21,CCn1c(SCc2nc3scc(-c4ccccc4)c3c(=O)[nH]2)nnc1-c1cccs1,inactive
22,CN1c2ccccc2C(C)(C)[C@]12C=Cc1cc(O)ccc1O2,inactive
